# Measured values as given in PubChem BioAssay AID1490 (National Center for Advancing Translational Sciences (NCATS), 2009).
# Hit rate of the full screen: of about 310,000 compounds, about 11,000 (3.5%) were called active. About 4% were inconclusive and are not listed. The call rests on the fitted dose curve; in most records, active means well fitted inhibition curve with a large enough effect; inconclusive means small, poorly fitted or top-dose-only effect, or another doubt; inactive means no such curve, though single readings can be large or run the other way. Shown is part of a subset that was picked to be rich in actives.
# Biological target: 4'-phosphopantetheinyl transferase ffp (Bacillus subtilis) (UniProt Q9F4F7)
# Experiment: qHTS Assay for Inhibitors of Bacillus subtilis Sfp phosphopantetheinyl transferase (PPTase);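 further: the enzyme is Sfp with the accession as filed and its product quenches rhodamine fluorescence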;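 on largest response in the series, negative = inhibition: 0% = enzyme reaction without inhibitor and -100% = no enzyme wells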
# Conditions: Biochemical Sfp PPTase activity
# In short: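 Compounds were incubated with enzyme (final 15 nM) for 15 min at room temperature before substrate addition started the reaction. Fluorescence at 525 nm excitation, 598 nm emission was recorded immediately and after 30 minutes.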
# Potency means the concentration at half of the fitted maximal effect.
Structure (SMILES),"largest response in the series, negative = inhibition",Potency
CCOC(=O)Cc1csc(NC(=O)CSc2ccc(Br)cc2)n1,11.6% (inactive),
CCC1S/C(=N/N=C/c2ccco2)NC1=O (stereo unspecified),3.46% (inactive),
CCOc1ccc(-c2nnn(CC(=O)N3CCN(c4ccc(OC)cc4)CC3)n2)cc1OCC,20.4% (inactive),
CN(Cc1ccccc1)Cc1ccccc1F,,50.1 µM (active)
COc1cccc(C(=O)NC(=O)Nc2nc(C)cc(C(F)(F)F)n2)c1,14.9% (inactive),
Cc1ccccc1N1CCN(CC(=O)NCc2ccc(Cl)cc2)CC1,9.8% (inactive),
COc1ccc(NC(=O)N2CCCC2C(=O)NCc2ccccc2Cl)cc1 (stereo unspecified),1.27% (inactive),
CCn1c(CC(=O)Nc2ccccc2C)nnc1SCC(=O)NC1=NCCS1,7.23% (inactive),
O=c1[nH]c(-c2cccs2)nc2ccccc12,-0.0388% (inactive),
C=CCn1c(CSc2nc3ccccc3s2)nnc1SCC(=O)NCc1ccco1,,15.8 µM (active)
Nc1ccc2nc3c(=O)[nH]c(=S)[nH]c3nc2c1,,8.91 µM (active)
COc1ccc(N=Nc2c(-c3ccc(OC)cc3)[nH]oc2=O)cc1,24.2% (inactive),
CCC(C)NC(=O)C1c2ccccc2C(=O)N1Cc1ccccc1 (stereo unspecified),0.907% (inactive),
CC1CCN(C(=O)c2ccc3c(c2)NC(=O)CN3)CC1,6.69% (inactive),
Cc1cc(=O)[nH]c(N/N=C/c2c(C)nn(-c3ccccc3Cl)c2Cl)n1,-9.72% (inactive),
Cc1nc(COc2cc3oc(=O)cc(C)c3cc2Cl)cs1,-11.1% (inactive),
NS(=O)(=O)c1ccc(NC(=S)NC(=O)c2cccc(Br)c2)cc1,-13.6% (inactive),
COc1ccc(NC(=O)CSc2nc(SC)ns2)c(OC)c1,8.6% (inactive),
CC1(C)CCc2nc(SCc3ccccc3)c(C#N)cc2C1,-5.3% (inactive),
O=C1CCN(Cc2ccccc2)CCN1[C@H](CSc1ccccc1)c1ccccc1,2.51% (inactive),
C=C(C)CNC(=S)N/N=C/c1ccccc1OCC(=O)O,,12.6 µM (active)
COC(=O)c1ccccc1NC(=S)NC(=O)c1ccccc1F,10.1% (inactive),
O=c1oc(-c2ccco2)nc2sc3c(c12)CCCCC3,2.61% (inactive),

Structure (SMILES),"largest response in the series, negative = inhibition",Potency
O=C(Cc1ccccc1Cl)N1CCOCC1,17% (inactive),
CN(CC1CCCO1)S(=O)(=O)c1ccc(C(=O)Nc2ccc([N+](=O)[O-])cc2)cc1 (stereo unspecified),-10.7% (inactive),
CCOc1cc(/C=N/NC(=O)c2cc(-c3ccccc3)nc3ccccc23)ccc1O,10.1% (inactive),
O=C(NCCCN1CCOCC1)c1cc2c(s1)CCC2,23.9% (inactive),
COc1ccc(CC(=O)N/N=C/c2cc([N+](=O)[O-])cc(Br)c2O)cc1,23.5% (inactive),
Cc1cccc(COc2ccccc2/C=N/Nc2ccc([N+](=O)[O-])cc2)c1,24.5% (inactive),
CCOc1ccccc1NC(=O)Cn1ncc2ccc([N+](=O)[O-])cc21,-5.95% (inactive),
Cc1onc(-c2ccccc2)c1C(=O)N1CCN(S(=O)(=O)c2ccccc2C(F)(F)F)CC1,21.8% (inactive),
Cc1ccc(N2CC(C(=O)NCCS(=O)(=O)N3CCN(c4ccccc4)CC3)CC2=O)cc1 (stereo unspecified),5.68% (inactive),
CCCCc1nnc(NC(=O)CSc2nc(C)cc(=O)[nH]2)s1,9.76% (inactive),
O=C1CCC([N+](=O)[O-])C(c2ccccc2Br)N1 (stereo unspecified),15.7% (inactive),
O=C1/C(=C/c2ccc3c(c2)OCO3)Oc2cc(OCC(=O)N3CC(O)C[C@H]3C(=O)O)ccc21 (stereo partly specified),2.62% (inactive),
COc1ccc(Cl)cc1NS(=O)(=O)c1cccc(C(=O)NCC2CCCO2)c1 (stereo unspecified),12.9% (inactive),
O=C(N=C1SC2CS(=O)(=O)CC2N1c1cc(Cl)ccc1Cl)C1CC1 (stereo unspecified),8.66% (inactive),
O=C(NC(=S)Nc1ccc(S(=O)(=O)N2CCOCC2)cc1)c1ccccc1[N+](=O)[O-],-9.64% (inactive),
CC(=O)N1CCN(c2ccc(NCc3ccc(C(C)C)cc3)cc2)CC1,,50.1 µM (active)
CCOC(=O)[C@@H]1[C@H]2COc3cc(OC)ccc3[C@H]2N2C(=O)N(c3ccc(F)cc3)C(=O)[C@]12C,11.1% (inactive),
COC(=O)/C=C\C(=O)Nc1cccc([N+](=O)[O-])c1,,3.55 µM (active)
CCc1ccc(OCC(=O)NCC(c2ccc(Cl)cc2)N2CCCCC2)cc1 (stereo unspecified),-3.22% (inactive),
CC(C)NS(=O)(=O)c1ccc(OCC(=O)NC2CCCCCC2)cc1,6.32% (inactive),
Cc1ccc(C(=O)O/N=C(\N)c2ccccn2)cc1Cl,2.02% (inactive),
O=c1[nH]c2c(c(=O)n1Cc1ccccc1)CCC2,4.99% (inactive),
COCCNc1ncnc2ccc(-c3cccnc3)cc12,6.73% (inactive),

Structure (SMILES),"largest response in the series, negative = inhibition",Potency
O=C1CSC(=S)N1/N=C/c1ccc(O)c([N+](=O)[O-])c1,,39.8 µM (active)
O=c1cc(CO)oc(C(Nc2cccc(C(F)(F)F)c2)c2ccccn2)c1O (stereo unspecified),,7.94 µM (active)
Cc1ccc(S(=O)(=O)NCc2ccc(C(=O)NC3CCC(C)CC3)cc2)cc1 (stereo unspecified),17% (inactive),
CCCCCC1CC(COc2ccccc2)OC1=O (stereo unspecified),11.1% (inactive),
O=C(NC1Cc2ccccc2C1)c1cc(COc2cccc(C(F)(F)F)c2)on1,24% (inactive),
CCOc1cc(C(=S)N2CCOCC2)ccc1OS(=O)(=O)c1ccc(Br)cc1,22.9% (inactive),
Cc1ccc(N2C(=O)CC(Sc3ncn[nH]3)C2=O)cc1 (stereo unspecified),,56.2 µM (active)
Cc1nn(C)c(Oc2ccccc2)c1[N+](=O)[O-],4.16% (inactive),
CCN(CC)CCCNC(=O)CCn1nc(-c2ccc(Cl)cc2)ccc1=O,13.6% (inactive),
O=[N+]([O-])c1ccc(N2CCN(c3ccc(O)cc3)CC2)c(Cl)c1,,50.1 µM (active)
Cc1cccc(N2C(=O)SC(SC(=Nc3ccccc3)Nc3ccccc3)C2=O)c1 (stereo unspecified),,10 µM (active)
COc1ccc(N2CCN(C(=O)c3cn(C)c4ccc(S(=O)(=O)N5CCOCC5)cc4c3=O)CC2)cc1,1.25% (inactive),
C=CCn1c(=S)[nH]c2nc3c(cc2c1=O)COC(C)(C)C3,-7.89% (inactive),
COc1ccccc1N1CCN(C(=O)CCS(=O)(=O)c2ccc3c(c2)NC(=O)C(C)S3)CC1 (stereo unspecified),0.999% (inactive),
Cc1ccc(CNC(=O)[C@@H](NC(=O)Cc2ccccc2)C(C)C)cc1,19.7% (inactive),
O=C(NC(Cc1c[nH]c2ccccc12)C(=O)O)/C(=C/c1ccco1)NC(=O)c1ccccc1 (stereo unspecified),,44.7 µM (active)
NC(N)=N/N=C/c1ccc(Cl)c([N+](=O)[O-])c1,6.82% (inactive),
Cn1cc[n+](C)c1COc1ccc(C=O)cc1,12% (inactive),
Cn1c(=O)c2sccc2n(Cc2ccc(Br)cc2)c1=O,5.6% (inactive),
Cn1c(=O)c([N+](=O)[O-])c(Oc2ccccc2)c2ccccc21,,20 µM (active)
O=C(c1cccc(F)c1)N1CCN(c2ccc([N+](=O)[O-])c3cccnc23)CC1,1.54% (inactive),
Cc1ccc(NC(=O)CSc2nnc(-c3cnccn3)n2Cc2ccco2)cc1C,-38.6% (inactive),
COCCn1c(N)c(NCc2ccccc2)c(=O)[nH]c1=O,-5.84% (inactive),

Structure (SMILES),"largest response in the series, negative = inhibition",Potency
O=C(NCc1ccc2c(c1)OCO2)C(=O)NCC1OCCN1S(=O)(=O)c1ccc(F)cc1 (stereo unspecified),4.15% (inactive),
CCCS(=O)(=O)Nc1ccc(-c2cn3c(n2)SCC3)cc1,-22.5% (inactive),
O=C(CSc1nnc(-c2cccnc2)n1Cc1ccco1)c1ccc(Cl)c(Cl)c1,,28.2 µM (active)
O=C(NCCS(=O)(=O)N1CCN(c2ccccc2F)CC1)c1ccc(Br)o1,27.4% (inactive),
COC(=O)C1(C)C=CC2(CCCCC2)N1C(C)=O (stereo unspecified),-0.895% (inactive),
Cc1oc2c(F)c(F)c(F)c(F)c2c1S(=O)(=O)Nc1cccc(C(F)(F)F)c1,11.3% (inactive),
CC(=O)OC1C([N+]2(C)CCCCC2)C[C@H]2C3CC[C@H]4C[C@H](OC(C)=O)C([N+]5(C)CCCCC5)CC4(C)C3CCC12C (stereo partly specified),11.5% (inactive),
COc1ccc(C(=O)NC2CC2)cc1OC1CCN(C/C=C/c2ccccc2)CC1,8.51% (inactive),
Cc1ccc(OCC(=O)Nc2ccc(NC(=O)c3cccs3)cc2)c(C)c1,29.1% (inactive),
CCN1CCN(C(=O)C2CCN(S(=O)(=O)c3cc(Cl)ccc3Cl)CC2)CC1,7.6% (inactive),
Cc1nc(NC(=O)c2ccc3c(c2)OCCO3)ccc1Br,-0.776% (inactive),
COc1ccc(OCc2nnc3n2N=C(c2ccccc2)C(CC(=O)O)S3)cc1 (stereo unspecified),,4.47 µM (active)
Cc1[nH][nH]c(=O)c1C(c1ccc(-c2ccc(Cl)cc2)o1)c1c(C)[nH][nH]c1=O,,39.8 µM (active)
O=C(COc1ccc(Cl)cc1)Nc1ccc2oc(=O)ccc2c1,-10.1% (inactive),
CN(C)CCCN(C(=O)c1ccc(S(=O)(=O)N2CCCc3ccccc32)cc1)c1nc2ccc(F)cc2s1,,56.2 µM (active)
O=S(=O)(NC(=S)Nc1ccccc1)c1ccc(F)cc1,,20 µM (active)
Cc1coc2c(O)cc3c(c12)OC1(N2CCCCC2)C(=O)NCCCC31 (stereo unspecified),,28.2 µM (active)
COc1ccc(NC(=O)CSc2ccc(-c3ccco3)nn2)c(OC)c1,-27.4% (inactive),
O=c1c([N+](=O)[O-])cc(C(F)(F)F)cn1Cc1cccc(Cl)c1,3.19% (inactive),
Cc1ccc(CNC(=O)CCC(=O)N2CC(C)Sc3ccccc32)cc1 (stereo unspecified),23.4% (inactive),
O=C(CSc1ncn[nH]1)Nc1nsc(-c2ccccc2)n1,9.26% (inactive),
O=C(c1cccnc1)N1CCN(S(=O)(=O)c2cccs2)CC1,2.77% (inactive),
